Measurements from PubChem BioAssay (NCATS).
Inconclusive results are not listed. Calls of active or inactive are those of the source. Calls come from the whole dose curve; as a rule, active = well fitted activation curve with a large enough effect; inconclusive = small, poorly fitted or top-dose-only effect; inactive = flat fitted curve, though single readings scatter.

assay: Cellular Toxicity (caspase-3) Hek293 (AID 664); conditions: HEK293 caspase-3 activation, DMSO = 0%, 100 µM tamoxifen = 100%; series mostly up to 92.2 µM;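 note: cells exposed to compound for 16 h at 37 °C before readout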
From the text: NIH Chemical Genomics Center [NCGC]
NIH Molecular Libraries Screening Centers Network [MLSCN]
National Institutes of Environmental Health Sciences [NIEHS]
National Toxicology Program [NTP]
We have developed a 1536-well cell-based assay for quantitative high throughput screening (qHTS) against a number of cell lines to determine in vitro caspase 3/7 of small molecules. This particular assay uses the Hek 293 cell line which is derived from human embryonic kidney cells.
NCGC Assay Protocol Summary:
The Caspase-Glo 3/7 assay (Promega) is a homogeneous method to measure caspase-3 and caspase-7 activities in cultured cells. The quantitation of caspase 3/7 activity is based on the cleavage of a peptide-aminoluciferin substrate. After caspase cleaves the substrate the free aminoluciferin is liberated and serves as the substrate of luciferase, which generates the light. The luminescent signal is proportional to amount of caspase 3/7 activity present.
Using the Caspase-Glo 3/7 assay, the amount of caspase 3/7 activity was measured in the Hek 293 cell line with complete culture medium following compound treatment for 16 hours. The assay was performed in opaque white 1536-well plates. In the screen, tamoxifen and doxorubicin were used as positive controls. Library compounds were measured for their ability to cause the activation of caspase 3/7 in the cell line, as reflected by an increase in luminescence signal, in a concentration-dependent manner. Data were normalized to the controls for basal activity (DMSO only) and 100% stimulation (100 uM tamoxifen). AC50 values were determined from concentration-response data modeled with the standard Hill equation.
qHTS protocol for caspase 3/7 assay in Hek 293 cells
[Step] [Parameter] [Value] [Description]
2. Time; 5 hr; 37 °C incubation
4. Controls; 23 nL; Tamoxifen 0.23 uM to 100 uM & Doxorubicin 7.0 pM to 100 uM
5. Time; 16 hr; 37 °C incubation
6. Reagent; 5 uL; Caspase-Glo 3/7 reagent
7. Time; 20 min; Room Temperature
8. Detection; Luminescence; Viewlux plate reader
Keywords: caspase 3/7, apoptosis, Hek 293 cell line, luminescence, NTPHTS, NTPHTS_NCGC, NIEHS, EPA, DSSTox, MLSMR, MLSCN, NIH Roadmap, qHTS, NCGC

Compound | outcome
CCOP(=S)(OCC)Oc1cc(C)nc(C(C)C)n1 | inactive
Oc1ccc(Cl)cc1Cc1ccccc1 | inactive
Oc1cccc2cccnc12 | inactive
CNCC(O)c1ccc(O)cc1 (stereo not given) | inactive
NCC(O)c1ccc(O)cc1 (stereo not given) | inactive
CCCC(C)(COC(N)=O)COC(=O)NC(C)C (stereo not given) | inactive
OCCOc1ccccc1 | inactive
N[C@@H](Cc1ccc(N(CCCl)CCCl)cc1)C(=O)O | inactive
Oc1ccccc1-c1ccccc1 | inactive
c1ccc2c(c1)Nc1ccccc1S2 | inactive
